The source of these data is PubChem BioAssay (NCI).

Common to all, as to assay: NCI-60 one-dose screen, 48 h (100 = growth as untreated, 0 = no growth, -100 = all killed)
Common to all, as to settings: 10 µM unless noted

Assay [1] relates to T-47D breast.
Assay [2] relates to BT-549 breast.
In assay [3] the test system is MDA-MB-435 melanoma.
Assay [4] concerns SW-620 colon.
The subject of assay [5] is MCF7 breast.
Assay [6] has as its system HCT-116 colon.
Assay [7] relates to HCC-2998 colon.
In assay [8] the test system is KM12 colon.

Each structure is given as a SMILES string. Compounds without any hit were thinned out: in the full panel of roughly 83,000, 20% have a hit.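 The test compound was applied at a single concentration to cells in 96-well plates for 48 hours, and percent growth was recorded.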 A number with no mark means an inactive call. Active and inactive are the calls of the source. Rule for the calls: active = growth percent below 10; inactive = the rest.

For the compound `C=C1CCC2C3(C)COC(c4cccc(Cl)c4)OC3CCC2(C)C1/C=C/C1=CCOC1=O` (centres undefined), the growth in assay [1] is 27.7%; in assay [2] it was 55.9%; in assay [3] it was 79.4%; in assay [4] it was 78.4%; in assay [5] it was 42%; in assay [6], 28.9%. Moreover, the growth in assay [7] is 39.9%; in assay [8] it was 74.3%.
As for `CCOC(=O)c1c2ncccc2n2c(=O)n(-c3ccc(Cl)cc3)nnc12`, the growth in assay [1] was 61.1%; in assay [2], 43.6%; in assay [3], 49.7%; in assay [4], 105%; in assay [5], 76.6%; in assay [6], 86.9%. Besides, the growth is 90.3% in assay [7] and 70.7% in assay [8].
Turning to `Oc1c(Cl)cc(Cl)cc1CNc1nccnn1`, the growth in assay [1] was 105%; in assay [2], 105%; in assay [3] it was 99.3%; in assay [4], 102%; in assay [5], 99.2%; in assay [6] it was 98.1%. In addition, the growth in assay [7] is 98.6%; in assay [8], 93.1%.
Consider `C=C1CC2(OC1=O)C(=O)N(CCCCCCCN1C(=O)C3(CC(=C)C(=O)O3)c3ccccc31)c1ccccc12` (centres undefined), for which the growth in assay [1] is 22.5%; in assay [2], 35.2%; in assay [3] it was 6.35% (active); in assay [4], -49.8% (active); in assay [5] it was -4.01% (active); in assay [6] it was -21.8% (active). Besides, the figures for the growth in assay [7] and in assay [8] were 82.5% and 73.6%, respectively.
For the compound `O=C1/C(=C/c2ccccc2)CN(CCC(=O)N2C/C(=C\c3ccccc3)C(=O)/C(=C/c3ccccc3)C2)C/C1=C\c1ccccc1`, the growth in assay [1] was 26.6%; in assay [2], 56.3%; in assay [3], -40.7% (active); in assay [4], 7.07% (active); in assay [5] it was -2.24% (active); in assay [6] it was -60.6% (active). The figures for the growth in assay [7] and in assay [8] were 26.7% and 10.1%, respectively.
In the case of `COc1ccc2nc3cc(Cl)ccc3c(N3CCN(c4ccnc(N5CCN(C)CC5)n4)CC3)c2c1`, the growth was -26.1% (active) in assay [1]; 55.5% in assay [2]; 66.5% in assay [3]; -55.1% (active) in assay [4]; -55.8% (active) in assay [5]; -62.4% (active) in assay [6]. Also, the growth in assay [7] was 8.43% (active); in assay [8], 36%.
Consider `CCCCCCCCCCNC(=O)CCl`, for which the growth in assay [1] was 41.1%; in assay [2], 49%; in assay [3], 89.6%; in assay [4], 93.3%; in assay [5] it was 74.5%; in assay [6], 69.3%. The growth in assay [7] is 84.4%; in assay [8], 67.4%.
With `Cn1c2ccccc2c2c3c(c4c5ccccc5[nH]c4c21)C(=O)N(N)C3=O`, the growth in assay [1] was 30.9%; in assay [2], 46.6%; in assay [3] it was 57.9%; in assay [4], 44.7%; in assay [5] it was 23.9%; in assay [6] it was 40.7%. For the same compound, the growth in assay [7] is 74.4%; in assay [8], 62.8%.
Consider `O=C(Nc1nc(-c2ccccc2)cc(-c2ccc(Cl)cc2)n1)c1ccncc1`, for which the growth in assay [1] is 83%; in assay [2] it was 101%; in assay [3], 96.8%; in assay [4], 90.9%; in assay [5], 84.6%; in assay [6] it was 87.6%. Moreover, the growth in assay [7] was 102%; in assay [8], 100%.
For `Oc1cccc(Nc2nccc(-c3ccc4ccccc4c3)n2)c1`, the growth in assay [1] is 47.6%; in assay [2], 41.3%; in assay [3], -1.27% (active); in assay [4], 31.3%; in assay [5], 25.3%; in assay [6], 20.6%. The growth was 52.2% in assay [7] and 28.2% in assay [8].
For `COc1cc(NCCCCCN=C(N)NC(N)=NC(C)C)c2ncccc2c1`, the growth in assay [1] was 24.6%; in assay [2] it was -0.951% (active); in assay [3], 69.2%; in assay [4] it was 25.2%; in assay [5], -91.6% (active); in assay [6], -4.52% (active). For the same compound, the growth is 11% in assay [7] and 3.06% (active) in assay [8].
Regarding `Cn1cc(-c2nc(-c3c[nH]c4ccccc34)cs2)c2cccnc21`, the growth in assay [1] is 0.223% (active); in assay [2], 7.05% (active); in assay [3] it was 1.86% (active); in assay [4] it was 32%; in assay [5], 14.7%; in assay [6], 26.3%. The growth in assay [7] is 54.7%; in assay [8], 27.4%.
In the case of `CC[C@H](CO)Nc1nc(NCc2ccccc2)n2ncc(C(C)C)c2n1`, the growth is 28.3% in assay [1]; -28.1% (active) in assay [2]; 11.3% in assay [3]; 1.96% (active) in assay [4]; 2.6% (active) in assay [5]; 13.7% in assay [6]. For the same compound, the growth is -27.9% (active) in assay [7] and 1.41% (active) in assay [8].
`CCOC(=O)Cc1cnn(C)c1NC(=O)c1ccc(Cl)cc1NC(C)=O`: the growth in assay [1] is 103%; in assay [2] it was 93.2%; in assay [3], 99.4%; in assay [4], 105%; in assay [5], 106%; in assay [6], 101%. In addition, the growth in assay [7] is 107%; in assay [8], 102%.
`CC/C(Cc1ccccc1)=C(\c1ccc(OCCN2CCCC2)cc1)c1ccc(OC(C)=O)cc1`: the growth was 51.4% in assay [1]; 93.8% in assay [2]; 69.7% in assay [3]; 89.9% in assay [4]; 24.6% in assay [5]; 78.7% in assay [6]. The growth was 56.3% in assay [7] and 70.7% in assay [8].
Take `COc1cc(/C=N\NC(=O)CN2CCN(c3cc4c(cc3F)c(=O)c(C(=O)N/N=C/c3ccc(O)c(OC)c3)cn4C3CC3)CC2)ccc1O`: the growth is -1.62% (active) in assay [1]; 56% in assay [2]; 55% in assay [3]; 57.2% in assay [4]; 12.5% in assay [5]; 53.6% in assay [6]. Further, the results for the growth in assay [7] and in assay [8] were 7.72% (active) and 20.5%, respectively.
On to `CCC(c1ccc(O)cc1)C(CC)c1ccc(O)c(F)c1` (centres undefined), for which the growth was 65.8% in assay [1]; 92.9% in assay [2]; 75.1% in assay [3]; 93.7% in assay [4]; 103% in assay [5]; 59% in assay [6]. In addition, the results for the growth in assay [7] and in assay [8] were 96.4% and 82.6%, respectively.
In the case of `Cc1cc(Nc2nc(N3CCOCC3)nc3ccccc23)n[nH]1`, the growth in assay [1] is 72.5%; in assay [2] it was 61.5%; in assay [3], 57.4%; in assay [4] it was 79.3%; in assay [5], 47.8%; in assay [6], 40.1%. Also, the growth was 83.4% in assay [7] and 10.3% in assay [8].
In the case of `Fc1ccc(Cc2ccc(F)cc2)cc1`, the growth in assay [1] was 101%; in assay [2], 128%; in assay [3], 114%; in assay [4], 99.1%; in assay [5], 99%; in assay [6] it was 102%. Further, the growth is 114% in assay [7] and 108% in assay [8].
Take `Cn1cc(-c2csc(-c3cn(C)c4ncccc34)n2)c2ccccc21`: the growth is 31.8% in assay [1]; 22% in assay [2]; -40.1% (active) in assay [3]; 20.7% in assay [4]; 13% in assay [5]; 20.5% in assay [6]. The growth in assay [7] is 37.6%; in assay [8], 23.1%.
Take `CCOC(=O)C(CC)n1c(=O)c2cc(OC)c(OC)cc2c2cnc3[nH]ccc3c21` (centres undefined): the growth in assay [1] is 26.1%; in assay [2] it was 47.6%; in assay [3] it was 88.2%; in assay [4] it was 79.9%; in assay [5] it was 50.1%; in assay [6], 67.9%. Moreover, the growth is 83.4% in assay [7] and 26% in assay [8].
On to `C(=N\Nc1nnn(Cc2ccccc2)n1)/c1ccccc1`, for which the growth was 45.6% in assay [1]; 46.5% in assay [2]; -26.1% (active) in assay [3]; 35.2% in assay [4]; 27.5% in assay [5]; 43.8% in assay [6]. The values for the growth in assay [7] and in assay [8] were 45.6% and 19.4%, respectively.
For the compound `Oc1ccccc1N=Cc1c(O)ccc2ccccc12`, the growth was 63% in assay [1]; 54.5% in assay [2]; 79.1% in assay [3]; 85.7% in assay [4]; 70.4% in assay [5]; 70.6% in assay [6]. In addition, the values for the growth in assay [7] and in assay [8] were 92.4% and 59.1%, respectively.
Take `COc1ccc(-c2cc(-c3cccnc3)nc3sc4c(=O)n(-c5ccc(C)cc5)cnc4c23)cc1OC`: the growth is 98.7% in assay [1]; 100% in assay [2]; 98.7% in assay [3]; 96.2% in assay [4]; 97% in assay [5]; 99.1% in assay [6]. The growth in assay [7] is 109%; in assay [8], 101%.
As for `COc1ccc(/C=N\NC(=O)c2ccncc2)cc1O`, the growth in assay [1] is 87.3%; in assay [2], 98.1%; in assay [3] it was 98.5%; in assay [4], 107%; in assay [5], 95.7%; in assay [6], 94.1%. The growth in assay [7] is 101%; in assay [8], 94.2%.
Consider `CCCN(CCC)CN(CCC)CCC`, for which the growth in assay [1] is 102%; in assay [2], 91.4%; in assay [3], 99.4%; in assay [4], 103%; in assay [5], 93%; in assay [6] it was 95.7%. For the same compound, the results for the growth in assay [7] and in assay [8] were 104% and 101%, respectively.
In the case of `COC1=CC(=O)C(OC)=C(OC)C1=O`, the growth in assay [1] was 97%; in assay [2] it was 101%; in assay [3], 97.5%; in assay [4], 101%; in assay [5], 90.6%; in assay [6] it was 92.3%. The growth is 117% in assay [7] and 110% in assay [8].
With `Brc1cccc(-c2nc(-c3ccc4c(c3)OCCO4)co2)c1`, the growth in assay [1] was 46.6% [25 µM]; in assay [2] it was 68.7% [25 µM]; in assay [3] it was -31.9% [25 µM] (active); in assay [4], 23% [25 µM]; in assay [5] it was 37% [25 µM]; in assay [6] it was 31.8% [25 µM]. In addition, the growth in assay [7] is 92.1% [25 µM]; in assay [8] it was 38.5% [25 µM].
